# Experimental data: PubChem BioAssay (NCATS)
# Inconclusive results are not listed. Values without a mark were called inactive. Active and inactive are the calls of the source. Calls follow the shape of the dose curve; as a rule, active = well fitted cell-killing curve with a large enough effect; inconclusive = small, poorly fitted or top-dose-only effect, or effect the other way; inactive = no such curve, though single readings can be large or run the other way.
# Assay: Viability qHTS for spleen associated tyrosine kinase inhibitor (SYKi) drug resistant MV4-11 cells (AID 1963824); also: nearly all actives have a fitted effect of over 35% in size
# Settings: SYKi-resistant MV4-11 viability, CellTiter-Glo, 72 h; series mostly up to 45 µM; viability, % of control: at the top concentration
# How it was run: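 SYK inhibitor-resistant MV4-11 AML cells, 500 per well, added to predispensed compounds and incubated 72 hr at 37 C, 5% CO2. Viability measured by CellTiter-Glo luminescence after 10 min at room temperature.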
# Potency is read from the fitted curve at half-maximal effect.
SMILES,"viability, % of control",Potency
C[C@@]1(O)[C@H](O)[C@@H](CO)O[C@H]1n1cnc2c(=O)[nH]c(N)nc21,74.1%,
CC(C)C1=CC2=CCC3[C@](C)(CCC[C@@]3(C)C(=O)O)C2CC1O (some centres not stated),89.1%,
Cc1occc(=O)c1O[C@@H]1O[C@H](CO[C@@H]2OC[C@](O)(CO)[C@H]2O)[C@@H](O)[C@H](O)[C@H]1O,138% [at 17.3 µM],
C=C1C(=O)O[C@@H]2C[C@]3(C)[C@@H](CCC(C)=O)[C@@H]3C[C@H]12,,18.4 µM (active)
CC1(C)OC(=O)C(OCC2CC2)=C1c1ccc(S(C)(=O)=O)cc1,77.1%,
c1ccc(-c2cnc(Nc3ccc(OCCN4CCCC4)cc3)s2)cc1,,0.0206 µM (active)
O=C(NCc1ccc(OC(F)(F)F)cc1)C1c2ccccc2C(=O)N1C1CCOCC1 (configuration not stated),67.8%,
Cc1ncsc1-c1ccc([C@H](C)NC(=O)[C@@H]2C[C@@H](O)CN2C(=O)[C@@H](NC(=O)COCCCOCCNC(=O)C[C@@H]2N=C(c3ccc(Cl)cc3)c3c(sc(C)c3C)-n3c(C)nnc32)C(C)(C)C)cc1,,0.0023 µM (active)
C[C@@H]1C[C@H](O[C@@H]2O[C@H](CO[C@@H]3OC[C@](O)(CO)[C@H]3O)[C@@H](O)[C@H](O)[C@H]2O)CC(C)(C)[C@H]1/C=C/[C@@H](C)O,68.9% [at 17.3 µM],
C=C1CC2C(C)(CCC(=O)O)C(C(C)(C)O)CCC2(C)C2C(=O)OC(C)(C(=O)OC)C(=O)C12C (configuration not stated),77.9% [at 17.3 µM],
CCC/C=C/C(=O)O[C@H]1CC(C)(C)CC2[C@@]13[C@H](O)C[C@]1(C)[C@@]2(CCC2[C@@]4(C)CC[C@H](O[C@@H]5O[C@H](C(=O)O)[C@@H](O)[C@H](O[C@@H]6O[C@H](CO)[C@H](O)[C@H](O)[C@H]6O[C@@H]6O[C@@H](C)[C@H](O)[C@@H](O)[C@H]6O[C@@H]6OC[C@](O)(CO)[C@H]6O)[C@H]5O[C@@H]5O[C@H](CO)[C@H](O)[C@H](O)[C@H]5O)C(C)(C)C4CC[C@]21C)O[C@H]3O (some centres not stated),,2.75 µM (active)
COc1cc(NC(=O)c2cccc(-n3cc(NC(=O)Nc4cccc(C)c4)cn3)c2)cc(OC)c1OC,,9.2 µM (active)
Cc1cc2ncc(C(=O)NCC(C)(C)NCC(=O)N3CCC[C@H]3C#N)cn2n1,79%,
CC(C)S(=O)(=O)NC[C@H](C)c1ccc(NC(=O)c2cc(F)cc(F)c2)cc1,,14.6 µM (active)
CC(=O)C1=C(O)C2c3c[nH]c4cccc(c34)CC2C(C)(C)N(C)C1=O (configuration not stated),,23.1 µM (active)
COC(=O)C#Cc1ccc([N+](=O)[O-])cc1,,2.59 µM (active)
CC1CC(=O)C2=C(O1)OC1(C)CCC3C(C)(C)C4OC4C(=O)C3(C)C1C2 (configuration not stated),87.9%,
O=C(CCO[C@@H]1O[C@H](CO)[C@@H](O)[C@H](O)[C@H]1O)c1ccc(O)cc1,99%,
CC(C)(O)C(=O)N1CCN(c2ccc(C(F)(F)F)c(C3=C(c4c[nH]c5ccccc45)C(=O)NC3=O)c2)CC1,,0.366 µM (active)
Cc1ccc(F)cc1S(=O)(=O)N[C@@H]1CCN(Cc2ccc(OC(C)C)cc2)C1,,18.4 µM (active)
COc1cc2ncnc(Nc3ccc(F)c(Cl)c3)c2cc1O,,9.2 µM (active)
CSCC[C@H](NC(=O)[C@H](CO)NC(=O)[C@H](CCC(=O)O)NC(C)=O)C(=O)N[C@H](C=O)CC(=O)O,,1.5 µM (active)
C=C(C)C(O)COc1ccc(CC(=O)O)cc1 (configuration not stated),114%,
CC(C)=CCC/C(C)=C/COCC1OC(n2ccc(=O)[nH]c2=O)C(O)C1O (configuration not stated),,11.4 µM (active)
C[C@@]1(O)[C@H](O)[C@@H](CO)O[C@H]1n1ccc(N)nc1=O,,13 µM (active)
Cc1ccc(OCCSc2ncccn2)c(Br)c1,70.1%,
CC(C)C1=CC2C(CC[C@]2(C)O)[C@](C)(O)CC1 (some centres not stated),87%,
